Results on 29 compounds are retold here after PubChem BioAssay (Tox21).

Unmarked numbers belong to inactive results. Results filed as inconclusive are left out. Activity calls are given as the source filed them. Unless noted, calls follow the shape of the dose curve; as a rule, active = well fitted curve in the direction sought with a large enough effect in the repeat runs; inconclusive = weak or mixed curves; inactive = no such curve, though single readings can be large; an effect the other way counts as inactive or inconclusive. Positions of bridges follow the written chain, without caps; N, C: chain ends. Non-standard residues stand in square brackets, D forms with d. Residues, ends and D or L forms follow the SMILES beside them. hArg = N=C(N)NCCCC[C@H](N)C(=O)O; Mpa = O=C(O)CCS

A short description of assay [1]: qHTS assay to identify small molecule antagonists of the glucocorticoid receptor (GR) signaling pathway - cell viability counter screen (AID 720693). Also: nearly all actives have a fitted effect of over 55% in size.
The nature of assay [2]: qHTS assay for identifying genotoxic compounds that show differential cytotoxicity against isogenic chicken DT40 cell lines with known DNA damage response pathways - wild type cell line (AID 743012). Also: nearly all actives have a fitted effect of over 60% in size. Also: potency is read from the fitted curve at half-maximal effect. The gist of the method: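 300 wt DT40 cells/well; cpd (DMSO) pintool-transferred after ~0.5 h at 37 C/5% CO2; 40 h incubation; CellTiter-Glo added, 30 min RT; luminescence read.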

Assay [3] can be described thus: qHTS assay for identifying genotoxic compounds that show differential cytotoxicity against isogenic chicken DT40 cell lines with known DNA damage response pathways - Rev3 mutant cell line (AID 743014). Also: nearly all actives have a fitted effect of over 55% in size. Also: potency is read from the fitted curve at half-maximal effect.
The nature of assay [4]: qHTS assay for identifying genotoxic compounds that show differential cytotoxicity against isogenic chicken DT40 cell lines with known DNA damage response pathways - Rad54/Ku70 mutant cell line (AID 743015). Also: nearly all actives have a fitted effect of over 60% in size. Also: potency is read from the fitted curve at half-maximal effect.
Assay [5] can be described thus: qHTS assay to identify small molecule antagonists of the androgen receptor (AR) signaling pathway - cell viability counter screen (AID 743033; also: nearly all actives have a fitted effect of over 45% in size).
Assay [6] addresses Androgen receptor (Homo sapiens) (UniProt P10275). Description: qHTS assay to identify small molecule antagonists of the androgen receptor (AR) signaling pathway (AID 743035; active = well fitted inhibition curve with a large enough effect in the signal ratio in the repeat runs, not every such curve was filed as active; the % refers to the signal ratio). Put shortly: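 In this cell-based reporter screen, compounds were tested in concentration series against R1881-activated HEK293 cells expressing beta-lactamase under UAS control; after 16 h at 37C, FRET substrate was added and fluorescence read 2 h later.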

The target is the same in assay [7]. Kind of assay: qHTS assay to identify small molecule agonists of the androgen receptor (AR) signaling pathway (AID 743036; active = well fitted activation curve with a large enough effect in the signal ratio in the repeat runs, with a control signal flat, not every such curve was filed as active; the % refers to the signal ratio). The gist of the method:
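Following a 4 h settling period, AR-UAS-bla HEK293 cells were dosed with compounds for 16 h at 37C. A 2 h room-temperature incubation with LiveBLAzer B/G FRET substrate preceded the fluorescence measurement.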

Assay [8] shares this target. Kind of assay: qHTS assay to identify small molecule agonists of the androgen receptor (AR) signaling pathway using the MDA cell line (AID 743040; also: nearly all actives have a fitted effect of over 20% in size; also: potency is read from the fitted curve at half-maximal effect). Put shortly:
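Testing was done with the MDA-kb2 AR-luc line, a human breast carcinoma stably transfected with MMTV-luciferase containing AR and GR response elements. Cells were exposed 16 h at 37C before ONE-Glo luminescence detection.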

Assay [9] has the same target. Description: qHTS assay to identify small molecule antagonists of the androgen receptor (AR) signaling pathway using the MDA cell line (AID 743042; also: nearly all actives have a fitted effect of over 55% in size). The gist of the method: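 MDA-kb2 breast carcinoma cells carrying MMTV-luciferase (AR/GR responsive) were co-treated with compounds and the agonist R1881 for 16 h at 37C. Inhibition read as ONE-Glo luminescence; CellTiter-Fluor fluorescence measured in parallel for cytotoxicity.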

Assay [10] can be described thus: qHTS assay to identify small molecule antagonists of the androgen receptor (AR) signaling pathway using the MDA cell line - cell viability counter screen (AID 743041; also: nearly all actives have a fitted effect of over 45% in size). Put shortly: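 Compound exposure lasted 16 h at 37C in MDA-kb2 AR-luc cells stimulated with R1881. Protease-based CellTiter-Fluor reagent was applied for the final 30 min and fluorescence measured.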

Chain of Androgen receptor (Homo sapiens) (P10275 whole entry, looked up): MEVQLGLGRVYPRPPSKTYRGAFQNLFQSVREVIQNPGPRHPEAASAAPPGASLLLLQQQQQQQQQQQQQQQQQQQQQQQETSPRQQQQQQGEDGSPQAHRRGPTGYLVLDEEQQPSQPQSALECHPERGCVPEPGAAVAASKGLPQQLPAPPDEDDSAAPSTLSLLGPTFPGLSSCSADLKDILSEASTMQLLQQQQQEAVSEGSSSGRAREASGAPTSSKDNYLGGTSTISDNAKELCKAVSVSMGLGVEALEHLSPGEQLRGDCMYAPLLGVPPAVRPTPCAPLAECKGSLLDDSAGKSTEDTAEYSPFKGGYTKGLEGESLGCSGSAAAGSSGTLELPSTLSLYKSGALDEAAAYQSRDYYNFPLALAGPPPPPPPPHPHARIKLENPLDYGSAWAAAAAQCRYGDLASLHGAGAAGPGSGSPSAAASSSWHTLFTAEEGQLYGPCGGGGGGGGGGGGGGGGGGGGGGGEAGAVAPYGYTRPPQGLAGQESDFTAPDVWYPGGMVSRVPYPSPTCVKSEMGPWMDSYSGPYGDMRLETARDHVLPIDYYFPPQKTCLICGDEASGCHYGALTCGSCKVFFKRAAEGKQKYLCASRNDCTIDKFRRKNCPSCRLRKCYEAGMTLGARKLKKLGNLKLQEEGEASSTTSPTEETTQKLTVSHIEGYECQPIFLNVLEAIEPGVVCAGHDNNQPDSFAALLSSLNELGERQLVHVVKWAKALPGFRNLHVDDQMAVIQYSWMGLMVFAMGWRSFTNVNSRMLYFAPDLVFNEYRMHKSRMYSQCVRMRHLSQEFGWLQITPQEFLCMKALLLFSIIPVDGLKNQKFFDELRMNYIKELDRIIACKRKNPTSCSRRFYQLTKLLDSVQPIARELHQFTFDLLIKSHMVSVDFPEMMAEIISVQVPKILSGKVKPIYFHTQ

On to `CCC(C)OC(C)CC` (stereo not drawn), for which the call in [1], in assay [5], in [6], in assay [7] and in assay [9] was inactive. Besides, the Potency entry in assay [2], in [3], in assay [4] and in assay [8] was “inactive” each time.

For `CCCCSCCCC`, in assay [1], the compound was classed as inactive. In addition, the Potency result in assay [2], in assay [3] and in assay [4] was “inactive” in each case.

In the case of `CCNC(=O)NCc1cccc(Cl)c1`, the compound was classed as inactive in assay [1] and in assay [5]. Further, the Potency result in [2], in assay [3] and in [4] was “inactive” each time.

For the compound `C=CC/C=C/C`, the compound was classed as inactive in assay [1] and in assay [5]. Also, the Potency entry in [2], in [3] and in assay [4] was “inactive” throughout.

Take `COC(=O)/C=C\C(=O)O`: the compound was classed as inactive in assay [1] and in [5]. Further, the Potency result in assay [2], in assay [3] and in assay [4] was “inactive” each time.

For `CCCCCCCCCCCCCCCCCCOCCO`, in assay [1], the compound was classed as inactive. Moreover, the Potency entry in [2], in [3] and in assay [4] was “inactive” each time.

For the compound `C/C=C(\C)C(C)=O`, the compound was classed as inactive in assay [1], in assay [5], in assay [6], in assay [7] and in assay [9]. The Potency entry in assay [2], in assay [3], in assay [4], in assay [8] and in assay [10] was “inactive” each time.

Regarding `N#CCC(=O)NN`, in assay [1], the result was inactive. Also, the Potency entry in assay [2], in [3] and in [4] was “inactive” each time.

`CC12CCC(C1)C(C)(C)C2O` (stereo not drawn): the outcome in assay [1] and in assay [5] was inactive. Moreover, the Potency entry in [2], in assay [3] and in assay [4] was “inactive” each time.

Consider `C=Cc1ccc(C(C)(C)C)cc1`, for which the compound was called inactive in [1] and in assay [5]. Also, the Potency entry in assay [2], in assay [3] and in assay [4] was “inactive” each time.

As for `CC(S)C(C)S` (stereo not drawn), the outcome in assay [1], in assay [5], in assay [6], in assay [7] and in assay [9] was inactive. For the same compound, the Potency entry in assay [2], in assay [3], in [4], in assay [8] and in assay [10] was “inactive” throughout.

For the compound `CC(=O)c1cc(C)oc1C`, the call in assay [1], in assay [5], in [6], in assay [7] and in assay [9] was inactive. Moreover, the Potency result in assay [2], in assay [3], in assay [4], in assay [8] and in assay [10] was “inactive” each time.

`CC(C)=CCC[C@@](C)(O)[C@H]1CC=C(C)CC1`: the result in [1] and in assay [5] was inactive. Also, the Potency result in assay [2], in [3] and in assay [4] was “inactive” in each case.

Regarding `COC(=O)c1cccc(Cl)c1`, the compound was classed as inactive in assay [1] and in assay [5]. For the same compound, the Potency entry in [2], in [3] and in [4] was “inactive” each time.

Regarding `C=CCCCC`, the call in assay [1] and in assay [5] was inactive. The Potency entry in assay [2], in assay [3] and in assay [4] was “inactive” each time.

On to `CCCCC1CCC(O)CC1` (stereo not drawn), for which the compound was classed as inactive in [1], in [5], in assay [6], in [7] and in assay [9]. The Potency result in assay [2], in assay [3], in assay [4], in [8] and in [10] was “inactive” each time.

Consider `Cn1nnc2c(C(N)=O)ncn2c1=O`, for which the result in [1] and in assay [5] was inactive. Moreover, the Potency result in [2], in [3] and in assay [4] was “inactive” in each case.

In the case of `CC(CO)(CO)CO`, the compound was called inactive in assay [1] and in assay [5]. The Potency entry in assay [2], in assay [3] and in assay [4] was “inactive” throughout.

Consider `CCCCCCCCCCCCCCCCCC#N`, for which the compound was classed as inactive in [1] and in [5]. Also, the Potency result in assay [2], in [3] and in assay [4] was “inactive” each time.

On to `COC(C)(OC)OC`, for which the call in [1], in assay [5], in assay [6], in assay [7] and in assay [9] was inactive. In addition, the Potency result in [2], in [3], in [4], in [8] and in [10] was “inactive” throughout.

In the case of `CC(C)Nc1ccccc1`, the call in assay [1] was inactive. Also, the Potency entry in [2], in assay [3] and in [4] was “inactive” in each case.

In the case of `CO/N=C(/C(=O)N[C@@H]1C(=O)N2C(C(=O)[O-])=C(C[n+]3ccn4ncccc43)CS[C@H]12)c1nsc(N)n1`, the result in assay [1] and in assay [5] was inactive. For the same compound, the Potency result in assay [2], in [3] and in assay [4] was “inactive” throughout.

As to `CC(=O)O[C@H]1C[C@@H]2CC[C@@]1(C)C2(C)C`, the result in assay [1], in assay [5], in [6], in assay [7] and in [9] was inactive. Moreover, the Potency result in assay [2], in assay [3], in [4], in [8] and in [10] was “inactive” each time.

For the compound `N[C@@H](CSCCCO)C(=O)O`, the compound was called inactive in assay [1], in assay [5], in assay [6], in assay [7] and in assay [9]. In addition, the Potency result in assay [2], in assay [3], in assay [4] and in assay [10] was “inactive” throughout. Further, in assay [8], the Potency was 33.5 µM (active).

Regarding `NC(=O)[C@@H]1CSSCCC(=O)N[C@@H](CCCCN=C(N)N)C(=O)NCC(=O)N[C@@H](CC(=O)O)C(=O)N[C@@H](Cc2c[nH]c3ccccc23)C(=O)N2CCC[C@H]2C(=O)N1` ([Mpa][hArg]GDWPC-NH2; disulfide 1-7), in assay [1], the result was inactive. Moreover, the Potency result in [2], in assay [3] and in [4] was “inactive” each time.

With `COP(=O)(O)OP(=O)(O)OC`, the outcome in [1] and in assay [5] was inactive. Moreover, the Potency entry in assay [2], in [3] and in [4] was “inactive” each time.

Take `CC(C)[C@H]1CC[C@H](C)C[C@@H]1O`: the outcome in assay [1], in [5], in assay [6], in assay [7] and in [9] was inactive. In addition, the Potency entry in assay [2], in assay [3], in assay [4], in [8] and in [10] was “inactive” throughout.

Consider `CCOC(CN1CCN(CC(C)C(=O)c2ccccc2)CC1)c1ccccc1` (stereo not drawn), for which the outcome in [1] and in assay [5] was inactive. For the same compound, the results for the Potency in [2], in assay [3] and in assay [4] were 10.6 µM (active), 13.3 µM (active) and 18.8 µM (active), respectively.

On to `COS(=O)(=O)O`, for which the outcome in assay [1] was inactive. The Potency result in assay [2], in assay [3] and in assay [4] was “inactive” throughout.
